Activity calls are given as the source filed them. How the source made its calls: active means hit-call score of the fitted dose curve at least 0.9, where 1 is the maximum; inactive means score below 0.9.

A short description of this assay: APR_HepG2_CellLoss_24hr: Apredica 24-hour HepG2 Assay for Cell Loss (AID 2282908).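 On AC50: fit in both directions so a hit may be cell loss or gain.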 The note with it: high-content imaging. The essentials: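 Read-out: Hoechst 33342-stained nuclei counted by automated fluorescence imaging after formaldehyde fixation and Triton permeabilization. Ten concentrations, 0.39 to 200 uM, duplicate wells, 0.5% DMSO final. Gain or loss of signal fitted relative to DMSO baseline.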
With `O=C(O)COc1nc(Cl)c(Cl)cc1Cl`, the outcome was inactive.

In the case of `COC(=O)C(C)Oc1ccc(Oc2ccc(Cl)cc2Cl)cc1` (configuration not stated), the call was inactive.

With `CC1=C(C(=O)Nc2ccccc2)SCCO1`, the call was inactive.

For `CCOC(=O)CC(SP(=S)(OC)OC)C(=O)OCC` (configuration not stated), the call was inactive.

With `CC(C)Oc1cc(-n2nc(C(C)(C)C)oc2=O)c(Cl)cc1Cl`, the AC50 was 50.8 µM (active).

Take `CCCCNC(=O)n1c(NC(=O)OC)nc2ccccc21`: the AC50 was 12.4 µM (active).

`COC(=O)c1ccccc1C(=O)OC`: the molecule was called inactive.

For the molecule `CON(C)C(=O)Nc1ccc(Cl)c(Cl)c1`, the molecule was called inactive.

Regarding `CCNc1nc(Cl)nc(NCC)n1`, the molecule was called inactive.

With `CN(C)C(=S)SSC(=S)N(C)C`, the AC50 is 2.3 µM (active).

In the case of `CS/C(C)=N/OC(=O)N(C)SN(C)C(=O)O/N=C(\C)SC`, the AC50 is 47.4 µM (active).

In the case of `C=CCC1=C(C)[C@@H](OC(=O)[C@@H]2[C@@H](C=C(C)C)C2(C)C)CC1=O`, the AC50 was 99.2 µM (active).

(Values after PubChem BioAssay (EPA / NIEHS).)
